What all share (assay): log2 fold change, soluble protein after heating vs DMSO (PISA); higher = thermal stabilisation; K562 cells, 10 uM, 30 min; active = over 0.2 and 3.5 SD of the protein, either way, in both replicates (recomputed)
Compound in test [1]: NC(=O)Nc1cc(-c2cccc(F)c2)sc1C(=O)N[C@H]1CCCNC1
An outline of the steps: (§1)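 Quantification of soluble protein used TMTpro 16plex LC-MS/MS, with channel sums equalised. Samples were the supernatant after 21,000xg for 90 min of pooled aliquots from K562 cells (2×10^6 cells/mL) treated with 10 μM compound for 30 min, heated for 3 min over 48°C-58°C, and extracted in PBS with 0.5% NP-40 at 4°C. Values, from duplicates, describe thermal stability against control samples on a log2 fold-change scale.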

Compound in test [2]: NC(=O)c1cnc(N[C@@H]2CCCC[C@@H]2N)nc1Nc1cccc(-n2nccn2)c1
In a few lines:
as §1

Compound in test [3]: NC1(c2ccc(-c3nc4ccn5c(=O)[nH]nc5c4cc3-c3ccccc3)cc2)CCC1
An outline of the steps:
as §1

Compound in test [4]: NCC(=O)Nc1ccc(-n2nc(C(F)(F)F)cc2-c2ccc3c(ccc4ccccc43)c2)cc1
An outline of the steps: as §1

Compound in test [5]: Nc1ccccc1NC(=O)c1ccc(CNC(=O)OCc2cccnc2)cc1 [entinostat]
An outline of the steps: as §1

Compound in test [6]: O=C(CCCCCCC(=O)Nc1ccccc1)NO [vorinostat]
An outline of the steps:
as §1

Compound in test [7]: O=C(CCCCCCNC(=O)c1cnc(N(c2ccccc2)c2ccccc2Cl)nc1)NO [citarinostat]
An outline of the steps: as §1

Compound in test [8]: O=C(O)c1ccc2c(c1)nc(Nc1cccc(Cl)c1)c1ccncc12 [silmitasertib]
In a few lines: as §1

Compound in test [9]: O=C1NC(=O)C(c2cnc3ccccn23)=C1c1cn2c3c(cc(F)cc13)CN(C(=O)N1CCCCC1)CC2
An outline of the steps:
as §1

Compound in test [10]: c1cc(OCCN2CCCCC2)cc(-c2n[nH]c3ccc(-c4nnc[nH]4)cc23)c1
An outline of the steps:
as §1

Compound in test [11]: c1cn2cc(-c3ccc4cn[nH]c4c3)nc(Nc3ccc(N4CCOCC4)cc3)c2n1 [entospletinib]
An outline of the steps:
as §1

About 7,900 targets were measured; listed, in parts, are those with a hit and a random draw of the rest. About 0.6% of all pairs of compound and target were hits. A number with no mark means an inactive call.

Sequence of UniProt Q9H8Y5 (Q9H8Y5 whole entry, looked up): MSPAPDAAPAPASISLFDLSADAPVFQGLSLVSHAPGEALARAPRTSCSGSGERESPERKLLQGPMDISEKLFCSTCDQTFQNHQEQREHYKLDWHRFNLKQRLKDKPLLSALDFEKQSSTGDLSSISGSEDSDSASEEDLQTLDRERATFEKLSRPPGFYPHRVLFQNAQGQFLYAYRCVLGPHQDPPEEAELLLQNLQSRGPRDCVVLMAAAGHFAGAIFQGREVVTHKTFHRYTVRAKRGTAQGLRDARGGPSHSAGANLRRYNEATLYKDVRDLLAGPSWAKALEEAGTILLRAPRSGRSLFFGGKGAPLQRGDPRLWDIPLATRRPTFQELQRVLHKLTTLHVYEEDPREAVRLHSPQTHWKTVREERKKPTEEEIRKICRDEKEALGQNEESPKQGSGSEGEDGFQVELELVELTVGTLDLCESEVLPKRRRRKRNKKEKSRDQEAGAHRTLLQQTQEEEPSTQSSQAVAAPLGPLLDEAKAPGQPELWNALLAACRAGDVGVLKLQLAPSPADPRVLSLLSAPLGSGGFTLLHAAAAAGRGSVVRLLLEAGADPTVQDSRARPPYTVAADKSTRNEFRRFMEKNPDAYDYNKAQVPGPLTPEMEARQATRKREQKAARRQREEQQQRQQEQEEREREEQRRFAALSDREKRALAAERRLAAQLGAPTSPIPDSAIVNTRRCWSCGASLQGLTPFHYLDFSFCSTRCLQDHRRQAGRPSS
Sequence of UniProt Q8N6S5 (Q8N6S5 whole entry, looked up): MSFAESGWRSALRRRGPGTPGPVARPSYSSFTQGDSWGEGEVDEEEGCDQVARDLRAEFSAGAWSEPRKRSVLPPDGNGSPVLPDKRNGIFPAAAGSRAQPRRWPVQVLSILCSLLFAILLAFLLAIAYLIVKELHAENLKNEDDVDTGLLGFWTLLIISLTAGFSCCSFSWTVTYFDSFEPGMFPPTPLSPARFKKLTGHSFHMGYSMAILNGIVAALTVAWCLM
Sequence of UniProt Q86UU0 (Q86UU0 whole entry, looked up): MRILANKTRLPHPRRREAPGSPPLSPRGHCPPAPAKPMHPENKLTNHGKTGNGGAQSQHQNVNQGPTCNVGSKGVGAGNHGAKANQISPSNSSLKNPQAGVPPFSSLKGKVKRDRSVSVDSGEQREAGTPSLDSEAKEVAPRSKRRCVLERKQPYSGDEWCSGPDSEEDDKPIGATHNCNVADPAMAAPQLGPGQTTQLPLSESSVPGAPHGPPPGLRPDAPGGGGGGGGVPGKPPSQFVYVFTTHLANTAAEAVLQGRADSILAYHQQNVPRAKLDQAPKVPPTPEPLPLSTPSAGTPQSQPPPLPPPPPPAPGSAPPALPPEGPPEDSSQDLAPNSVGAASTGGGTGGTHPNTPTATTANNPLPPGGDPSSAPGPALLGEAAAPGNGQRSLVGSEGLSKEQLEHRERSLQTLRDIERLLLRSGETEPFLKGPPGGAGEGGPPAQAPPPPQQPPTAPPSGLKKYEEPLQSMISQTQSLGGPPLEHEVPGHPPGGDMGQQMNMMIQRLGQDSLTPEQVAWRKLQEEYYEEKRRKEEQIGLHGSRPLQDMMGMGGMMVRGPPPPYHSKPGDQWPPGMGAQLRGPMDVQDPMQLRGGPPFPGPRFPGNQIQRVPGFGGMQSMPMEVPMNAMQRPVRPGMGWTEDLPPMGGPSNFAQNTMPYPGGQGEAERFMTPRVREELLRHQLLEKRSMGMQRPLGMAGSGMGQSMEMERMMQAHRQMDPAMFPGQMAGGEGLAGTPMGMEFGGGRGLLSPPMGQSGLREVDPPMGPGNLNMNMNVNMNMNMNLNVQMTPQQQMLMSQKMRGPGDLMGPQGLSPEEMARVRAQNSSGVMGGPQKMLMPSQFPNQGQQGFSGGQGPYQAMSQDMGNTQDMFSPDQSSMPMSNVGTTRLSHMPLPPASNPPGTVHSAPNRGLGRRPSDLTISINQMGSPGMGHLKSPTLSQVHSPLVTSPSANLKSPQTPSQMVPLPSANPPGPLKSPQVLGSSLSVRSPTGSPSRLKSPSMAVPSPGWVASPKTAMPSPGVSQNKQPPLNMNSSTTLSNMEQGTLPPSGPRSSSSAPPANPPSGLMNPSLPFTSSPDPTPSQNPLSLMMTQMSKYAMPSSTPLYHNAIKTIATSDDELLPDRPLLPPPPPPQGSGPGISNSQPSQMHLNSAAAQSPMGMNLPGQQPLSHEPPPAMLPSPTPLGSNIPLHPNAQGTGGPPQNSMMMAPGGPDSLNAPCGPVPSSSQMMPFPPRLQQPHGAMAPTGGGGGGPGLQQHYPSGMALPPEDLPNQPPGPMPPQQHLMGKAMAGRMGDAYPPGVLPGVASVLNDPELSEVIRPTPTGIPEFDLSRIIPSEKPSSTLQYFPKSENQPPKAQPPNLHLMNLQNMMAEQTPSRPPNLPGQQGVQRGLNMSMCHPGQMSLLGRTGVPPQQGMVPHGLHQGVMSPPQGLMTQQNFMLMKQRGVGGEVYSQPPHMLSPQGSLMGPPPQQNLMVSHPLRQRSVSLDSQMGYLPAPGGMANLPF
Sequence of UniProt Q99943 (Q99943 whole entry, looked up): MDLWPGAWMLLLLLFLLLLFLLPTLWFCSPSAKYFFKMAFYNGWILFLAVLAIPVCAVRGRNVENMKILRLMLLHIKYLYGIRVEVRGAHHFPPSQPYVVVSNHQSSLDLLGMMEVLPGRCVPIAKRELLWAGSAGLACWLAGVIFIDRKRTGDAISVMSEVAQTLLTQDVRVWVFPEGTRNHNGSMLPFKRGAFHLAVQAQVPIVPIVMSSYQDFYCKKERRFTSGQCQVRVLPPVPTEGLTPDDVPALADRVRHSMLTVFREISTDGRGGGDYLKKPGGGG
Sequence of UniProt P54886 (P54886 whole entry, looked up): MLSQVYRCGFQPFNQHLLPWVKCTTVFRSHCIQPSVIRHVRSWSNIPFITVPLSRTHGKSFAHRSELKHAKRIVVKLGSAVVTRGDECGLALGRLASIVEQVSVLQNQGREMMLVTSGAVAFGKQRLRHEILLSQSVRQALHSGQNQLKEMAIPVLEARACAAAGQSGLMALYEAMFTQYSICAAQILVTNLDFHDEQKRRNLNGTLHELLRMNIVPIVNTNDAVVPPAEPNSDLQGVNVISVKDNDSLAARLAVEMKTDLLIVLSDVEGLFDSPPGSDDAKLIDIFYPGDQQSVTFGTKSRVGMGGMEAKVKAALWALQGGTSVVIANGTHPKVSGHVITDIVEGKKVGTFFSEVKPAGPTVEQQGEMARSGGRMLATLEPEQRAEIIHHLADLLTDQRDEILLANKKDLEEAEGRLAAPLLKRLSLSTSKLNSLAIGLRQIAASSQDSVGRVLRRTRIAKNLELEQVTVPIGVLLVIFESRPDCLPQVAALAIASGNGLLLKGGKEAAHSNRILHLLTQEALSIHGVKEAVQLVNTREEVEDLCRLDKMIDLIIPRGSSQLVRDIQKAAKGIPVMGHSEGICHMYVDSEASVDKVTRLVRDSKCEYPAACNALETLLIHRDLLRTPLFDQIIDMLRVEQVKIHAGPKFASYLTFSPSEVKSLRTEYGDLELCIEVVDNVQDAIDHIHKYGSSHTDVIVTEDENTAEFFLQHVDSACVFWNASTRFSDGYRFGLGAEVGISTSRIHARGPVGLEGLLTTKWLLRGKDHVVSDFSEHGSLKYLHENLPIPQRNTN
Sequence of UniProt P00966 (P00966 whole entry, looked up): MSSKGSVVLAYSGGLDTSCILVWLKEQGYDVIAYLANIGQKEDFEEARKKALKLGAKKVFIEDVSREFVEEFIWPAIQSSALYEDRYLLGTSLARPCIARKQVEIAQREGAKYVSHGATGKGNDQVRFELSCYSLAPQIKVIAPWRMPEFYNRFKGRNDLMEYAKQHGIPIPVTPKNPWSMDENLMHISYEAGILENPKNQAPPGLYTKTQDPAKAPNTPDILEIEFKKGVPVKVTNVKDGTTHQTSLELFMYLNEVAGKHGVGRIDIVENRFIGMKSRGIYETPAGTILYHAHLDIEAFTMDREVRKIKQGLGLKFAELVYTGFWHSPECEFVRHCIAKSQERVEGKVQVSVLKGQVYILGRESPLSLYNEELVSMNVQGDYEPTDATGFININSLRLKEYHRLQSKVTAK
Sequence of UniProt Q9Y4P1 (Q9Y4P1 whole entry, looked up): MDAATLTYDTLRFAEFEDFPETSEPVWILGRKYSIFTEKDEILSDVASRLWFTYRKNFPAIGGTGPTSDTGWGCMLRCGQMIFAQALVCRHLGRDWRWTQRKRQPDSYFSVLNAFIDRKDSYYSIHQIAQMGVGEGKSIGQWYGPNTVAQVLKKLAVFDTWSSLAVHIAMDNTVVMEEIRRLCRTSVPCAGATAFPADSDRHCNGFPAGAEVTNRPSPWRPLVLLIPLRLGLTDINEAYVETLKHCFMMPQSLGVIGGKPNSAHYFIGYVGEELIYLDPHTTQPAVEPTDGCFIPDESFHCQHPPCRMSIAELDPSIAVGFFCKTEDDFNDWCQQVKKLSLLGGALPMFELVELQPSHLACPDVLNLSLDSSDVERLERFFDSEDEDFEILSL
Sequence of UniProt P31939 (P31939 whole entry, looked up): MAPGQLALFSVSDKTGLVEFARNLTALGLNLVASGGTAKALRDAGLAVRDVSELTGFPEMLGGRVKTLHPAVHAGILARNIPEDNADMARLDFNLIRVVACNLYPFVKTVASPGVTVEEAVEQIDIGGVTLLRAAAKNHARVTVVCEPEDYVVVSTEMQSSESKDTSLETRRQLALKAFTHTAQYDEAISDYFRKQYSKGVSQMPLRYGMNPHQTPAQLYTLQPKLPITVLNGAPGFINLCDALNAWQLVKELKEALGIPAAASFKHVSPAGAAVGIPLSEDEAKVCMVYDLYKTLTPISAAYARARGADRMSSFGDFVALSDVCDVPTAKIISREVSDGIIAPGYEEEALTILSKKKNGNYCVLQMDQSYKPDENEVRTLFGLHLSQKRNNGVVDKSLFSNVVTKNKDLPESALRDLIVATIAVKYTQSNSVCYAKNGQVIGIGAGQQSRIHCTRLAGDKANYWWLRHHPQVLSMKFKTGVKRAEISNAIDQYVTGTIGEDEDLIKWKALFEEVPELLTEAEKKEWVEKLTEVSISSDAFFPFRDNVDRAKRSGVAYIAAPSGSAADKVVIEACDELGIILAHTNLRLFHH

Regarding ACADVL isoform 3 (UniProt P49748), the log2 fold change in test [1] is -0.025; in [2], -0.036; in test [3] it was -0.021; in test [4], -0.032; in test [5], 0; in test [6], -0.019. Besides, the log2 fold change in [7] was 0.043; in test [8], -0.015; in test [9], -0.014; in test [10] it was -0.028; in test [11], 0.002.
In the case of ATIC (UniProt P31939), the log2 fold change in test [1] is -0.023; in test [2], 0.001; in test [3], 0.03; in test [4], -0.009; in test [5] it was -0.019; in test [6], -0.026. The log2 fold change in test [7] was 0.01; in test [8], -0.059; in test [9] it was -0.066; in test [10], 0.013; in test [11] it was 0.045.
In the case of ACSF3 (UniProt Q4G176), the log2 fold change was -0.016 in test [1]; -0.073 in test [2]; -0.098 in test [3]; -0.184 in test [4]; 0.069 in test [5]; 0.007 in test [6]. The log2 fold change in [7] is 0.197; in [8], 0.109; in [9], 0.035; in test [10], -0.107; in test [11], -0.059.
Consider ASNS (UniProt P08243), for which the log2 fold change in test [1] was -0.033; in [2], -0.018; in test [3], -0.019; in test [4] it was 0.008; in test [5], -0.007; in [6], 0.018. The log2 fold change in [7] was 0.013; in test [8] it was -0.044; in [9], -0.021; in [10], -0.026; in test [11] it was 0.004.
On to ATG4B isoform 2 (UniProt Q9Y4P1), for which the log2 fold change in test [1] was 0.08; in test [2], -0.104; in test [3], -0.401; in [4] it was -0.151; in test [5] it was 0.154; in test [6], 0.268. Further, the log2 fold change in test [7] was 0.005; in test [8] it was 0.003; in [9], -0.093; in test [10] it was -0.023; in test [11] it was 0.11.
Consider ASS1 (UniProt P00966), for which the log2 fold change in test [1] is -0.054; in [2], -0.184; in [3], -0.087; in test [4], 0.026; in test [5], 0.096; in test [6] it was -0.052. Besides, the log2 fold change is -0.037 in test [7]; 0.02 in test [8]; -0.013 in test [9]; 0.013 in test [10]; 0.096 in test [11].
Take ANKZF1 (UniProt Q9H8Y5): the log2 fold change in test [1] was -0.008; in [2], 0.026; in [3], 0.072; in [4], -0.001; in [5] it was 0.03; in test [6] it was 0.054. The log2 fold change was -0.006 in test [7]; -0.051 in [8]; 0.215 in test [9]; -0.065 in test [10]; 0.006 in test [11].
Turning to ALDH18A1 (UniProt P54886), the log2 fold change in test [1] is 0.033; in test [2], -0.03; in [3], -0.34; in test [4], -0.219; in test [5], 0.249; in test [6], 0.194. Further, the log2 fold change in [7] was 0.031; in test [8], 0.018; in [9], -0.329; in test [10], -0.372; in [11], -0.246.
As for AGPAT1 (UniProt Q99943), the log2 fold change in test [1] is 0.013; in [2], -0.022; in test [3] it was 0.018; in test [4] it was -0.012; in [5] it was -0.033; in test [6] it was -0.03. In addition, the log2 fold change was 0.088 in test [7]; -0.007 in [8]; -0.067 in test [9]; -0.002 in [10]; -0.037 in test [11].
ALG5 (UniProt Q9Y673): the log2 fold change is -0.047 in test [1]; -0.129 in [2]; -0.029 in test [3]; -0.031 in test [4]; 0.02 in [5]; 0.052 in test [6]. Moreover, the log2 fold change was 0.051 in [7]; 0.075 in test [8]; -0.106 in test [9]; 0.08 in test [10]; -0.005 in test [11].
As to BCL9L (UniProt Q86UU0), the log2 fold change in [1] was 0.037; in [2] it was -0.009; in test [3], 0.03; in test [4], 0.021; in test [5], -0.002; in test [6] it was 0.012. The log2 fold change is 0.017 in test [7]; -0.038 in test [8]; -0.045 in test [9]; 0.241 (active) in test [10]; -0.027 in test [11].
Take ARL6IP6 (UniProt Q8N6S5): the log2 fold change in test [1] is -0.085; in test [2], -0.125; in test [3] it was -0.073; in [4], -0.015; in [5] it was -0.021; in test [6], -0.007. The log2 fold change is -0.058 in test [7]; -0.014 in test [8]; 0.011 in test [9]; -0.059 in test [10]; -0.091 in [11].
In the case of ACSL1 (UniProt P33121), the log2 fold change in test [1] was -0.058; in test [2], -0.015; in [3], -0.091; in test [4], -0.003; in [5], -0.034; in test [6] it was 0.004. The log2 fold change in test [7] is 0.071; in test [8] it was 0.029; in test [9], -0.038; in test [10], -0.022; in [11], -0.006.

Source of the values: the supplement of paper PMC10849652.
